PubChem BioAssay AID1159580 (chemical genetic matrix, 2015)
Several values for one entry are separate records, joined by “and”; a condition that tells them apart may be missing. Identical values can stand only once. Screen size: about 5,500 compounds; about 2,000 (36%) were called active. Roughly 18% stayed inconclusive and do not appear here. Rule as the data show it: active = normalized growth mostly below about 0.91 (no sharp cut-off); inconclusive = no clear call, values can overlap the other calls; inactive = mostly above about 0.92. The list shows a part of the results.

Assay: chemical genetic growth profiling, strain panel (AID 1159580);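 also: tested at 20 µM; growth read once vehicle control cultures reached saturation at 30 °C; 1 = growth at the plate median or of vehicle wells; lower values mean less growth of the strain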
Conditions: S. cerevisiae deletion strains, growth OD

Measured: normalized growth

CCN(Cc1ccncc1)C(=O)C(CO)c1ccccc1 (stereo unspecified)
inactive: locus YAL013W, strain DEP1, stronger effect = lower value 0.993 and 0.979 | locus YAL021C, strain ccr4, stronger effect = lower value 1.04 | locus YAL026C, strain drs2, stronger effect = lower value 1.03 | locus YAL030W, strain snc1, stronger effect = lower value 1.02 | locus YAL040C, strain CLN3, stronger effect = lower value 0.996 | locus YBL061C, strain skt5, stronger effect = lower value 1.02 | locus YBR009C, strain hhf1, stronger effect = lower value 1.03 | locus YBR021W, strain FUR4, stronger effect = lower value 1.01 | locus YBR023C, strain chs3, stronger effect = lower value 1.03 | locus YBR171W, strain sec66, stronger effect = lower value 1.04 | locus YBR229C, strain ROT2, stronger effect = lower value 0.996 | locus YBR231C, strain swc5, stronger effect = lower value 1.03 | locus YBR279W, strain paf1, stronger effect = lower value 1.01 | locus YCL011C, strain gbp2, stronger effect = lower value 1.02 | locus YCL016C, strain dcc1, stronger effect = lower value 1.03 | locus YCL029C, strain bik1, stronger effect = lower value 0.973 | locus YCL061C, strain MRC1 (second series), stronger effect = lower value 1.01 | locus YCL061C, strain MRC1, stronger effect = lower value 1.03 | locus YCL069W, strain vba3, stronger effect = lower value 1.03 | locus YCR088W, strain abp1, stronger effect = lower value 1.02 | locus YDL005C, strain med2, stronger effect = lower value 1.04 | locus YDL035C, strain GPR1, stronger effect = lower value 1 | locus YDL040C, strain nat1, stronger effect = lower value 1.02 | locus YDL074C, strain BRE1, stronger effect = lower value 0.989 | locus YDL101C, strain DUN1, stronger effect = lower value 0.987 | locus YDL134C, strain PPH21, stronger effect = lower value 0.999 | locus YDL185W, strain tfp1, stronger effect = lower value 0.964 | locus YDL192W, strain arf1, stronger effect = lower value 0.976 | locus YDR001C, strain nth1, stronger effect = lower value 1.02 | locus YDR069C, strain doa4, stronger effect = lower value 1.04 | locus YDR101C, strain arx1, stronger effect = lower value 0.985 | locus YDR137W, strain rgp1, stronger effect = lower value 1.07 | locus YDR150W, strain NUM1, stronger effect = lower value 0.994 | locus YDR159W, strain sac3, stronger effect = lower value 1.03 | locus YDR162C, strain NBP2, stronger effect = lower value 0.985 | locus YDR195W, strain ref2 1.02 | locus YDR297W, strain sur2, stronger effect = lower value 1.02 | locus YDR318W, strain mcm21, stronger effect = lower value 0.989 | locus YDR334W, strain swr1, stronger effect = lower value 1.03 | locus YDR335W, strain msn5, stronger effect = lower value 1.04 | locus YDR363W, strain ESC2, stronger effect = lower value 0.991 | locus YDR388W, stronger effect = lower value 0.993 | locus YDR392W, strain spt3, stronger effect = lower value 0.987 | locus YDR502C, strain sam2, stronger effect = lower value 1.01 | locus YEL003W, strain gim4, stronger effect = lower value 1.01 | locus YEL037C, strain rad23, stronger effect = lower value 1.02 | locus YEL061C, strain CIN8 (second series), stronger effect = lower value 1.03 | locus YEL061C, strain CIN8, stronger effect = lower value 0.995 | locus YER002W, strain NOP16, stronger effect = lower value 0.994 | locus YER015W, strain faa2, stronger effect = lower value 1.01 | locus YER016W, strain bim1, stronger effect = lower value 1.03 | locus YER110C, stronger effect = lower value 0.988 | locus YER111C, strain swi4, stronger effect = lower value 1.03 | locus YER155C, strain BEM2 (second series), stronger effect = lower value 1.03 | locus YER155C, strain BEM2, stronger effect = lower value 0.994 | locus YER167W, strain BCK2, stronger effect = lower value 0.989 | locus YFR010W, strain ubp6, stronger effect = lower value 1.02 | locus YGL078C, strain dbp3, stronger effect = lower value 1 | locus YGL086W, strain mad1, stronger effect = lower value 1 | locus YGL167C, strain pmr1, stronger effect = lower value 1.02 | locus YGL173C, strain kem1, stronger effect = lower value 1.04 | locus YGL227W, strain vid30, stronger effect = lower value 1.04 | locus YGL240W, strain doc1, stronger effect = lower value 1.03 | locus YGL248W, strain PDE1, stronger effect = lower value 1 | locus YGL253W, strain hxk2, stronger effect = lower value 1.02 | locus YGR078C, strain PAC10, stronger effect = lower value 0.989 | locus YGR135W, strain pre9, stronger effect = lower value 0.994 | locus YGR229C, strain SMI1, stronger effect = lower value 0.997 | locus YGR252W, strain gcn5, stronger effect = lower value 1.11 | locus YHR013C, strain ard1, stronger effect = lower value 1.05 | locus YHR027C, strain rpn1, stronger effect = lower value 1.05 | locus YHR030C, strain SLT2, stronger effect = lower value 0.981 and 1 | locus YHR079C, strain IRE1 (second series), stronger effect = lower value 0.984 | locus YHR079C, strain IRE1, stronger effect = lower value 0.989 | locus YHR094C, strain hxt1, stronger effect = lower value 0.977 | locus YHR129C, strain ARP1, stronger effect = lower value 0.993 | locus YHR142W, strain chs7, stronger effect = lower value 1.02 | locus YHR200W, strain rpn10, stronger effect = lower value 0.992 | locus YIL066C, strain RNR3, stronger effect = lower value 0.997 | locus YIL073C, strain SPO22, stronger effect = lower value 0.926 | locus YIL125W, strain kgd1, stronger effect = lower value 0.984 | locus YIR030C, strain dcg1, stronger effect = lower value 1 | locus YJL092W, strain hpr5, stronger effect = lower value 1.02 | locus YJL095W, strain BCK1 (second series), stronger effect = lower value 1.01 | locus YJL095W, strain BCK1, stronger effect = lower value 0.972 and 1.01 | locus YJL115W, strain asf1, stronger effect = lower value 1.04 | locus YJL129C, strain trk1, stronger effect = lower value 1.04 | locus YJL134W, strain LCB3, stronger effect = lower value 0.995 | locus YJL154C, strain vps35, stronger effect = lower value 1.02 | locus YJL164C, strain tpk1, stronger effect = lower value 1.02 | locus YJL166W, strain qcr8, stronger effect = lower value 1.02 | locus YJL168C, strain set2, stronger effect = lower value 0.983 | locus YJL187C, strain SWE1 (second series), stronger effect = lower value 0.979 | locus YJL187C, strain SWE1, stronger effect = lower value 1.02 | locus YJR043C, strain POL32, stronger effect = lower value 0.988 | locus YJR066W, strain TOR1, stronger effect = lower value 0.95
